Drawing on PubChem BioAssay AID1508600 (Functional Genomics Laboratory (NCATS/FGL), 2020), this text covers z-score for 107 sequences.

In all, about 53,000 sequences went through this assay and about 3,700 (7%) were called active. The entries come from a sample that favours actives as a whole. Values without a mark were called inactive.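 The calls were made as follows: active = gene knockdowns whose robust z-score for IL-1 alpha signal is at least 2 or at most -2, so actives lie on both sides; inactive = the rest.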

The test is described as follows: Components of the Cytosolic LPS Sensing Pathway: Gene Identification via Genome-wide siRNA Screen.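 Also: robust z of the log signal after scaling to non-targeting control siRNA wells of the plate.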 Conditions: RAW264.7 macrophages, IL-1a HTRF, actives lie on both sides, screened at 100 nM (by protocol), cells primed 5 h with Pam3CSK4 first. In a few lines:
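IL-1a HTRF of supernatants after 24 hour LipidA transfection of Pam3CSK4-primed (5 hours) RAW264.7 cells, 48h post-siRNA transfection (100 nM). Scores: percent of plate negative-control median, then log-based robust z-score.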
A general note: TR-FRET usually uses a lanthanide donor and a delayed reading to cut background.
GGACAUCAUUACAAAGAUGTT against Rgs6: the z-score is -0.608. Turning to GGACAUGUCCGAAUACUACTT against Pdss1, the z-score is 2.34 (active). Then CGACUAUAGACUCUUGAAUTT against 1810037I17Rik, with 0.573.

For GCAUUAUACCUGUCAAGUUTT against Klk1b1, the z-score was 0.608.

For GCAUAAACUAACCACUUAGTT against Evi2b, the z-score is -1.77. To GCACUGGACCAAAGAACGGTT against Cercam belongs 1.14; to GGAUCUAGGAGCUGAUUAUTT against Mecr, -1.18; to CCUACCCUAACCAUUACACTT against Enpp5, -0.267. On to “GGGAAUGGCUAAUGUUUAUTT against Stk38l”, for which the z-score is 2.32 (active). As for GGGUGCAAACAAAAUGAUGTT against Pgm1, the z-score is -1.42. As for CCAUCGUAUUUAACCACAUTT against Dtymk, the z-score was 0.206. Take GGAUCUCGAGCUGACAGAATT against Arhgap33os: the z-score is 1.31. Consider GGAGAAACUGGCAGACCUUTT against Washc3, for which the z-score was -0.388.

In the case of GCCCAUUAUGGUUAAAGAATT against Ccnb3, the z-score was -0.311.

As for GCGGAAAAAUUACUUUCUUTT against Tas2r107, the z-score is -2. Then GCUAGAUAAACUCUCUCAATT against Cxcr5, with 0.73; and GCUCCUACAAAACAUCCGATT against A130079P16Rik, with -2.12 (active).

On to GCAUGCUAGAAGCUAAAAATT against Golga3, for which the z-score was 1.48. Then CCUCAAAUUAGUGCAGUUATT against Dnah8, with 0.661; and GGAGUUUGAACAUAUGAAGTT against Rcn1, with -0.417.

With GGUUAUAUUAUGUAGCCUATT against Klf17, the z-score was 0.332. To CGAUUUGCAGCCCUCAUGATT against Inka1 belongs -2.27 (active).

Turning to AUUACAAGGUUUGUGGAUATT against Gsdmc3, the z-score was 0.188. Then GCUGGUGAACCAAAAACUCTT against Ccdc3, with -0.366; and GCACUGCAACACUUGGUCCTT against Lcn12, with -0.99.

On to GGACAUUCCUGAACAUAAUTT against Pcdha3, for which the z-score is -1.17.

As for GCCAAUGAAAGAGACGUAGTT against Fam81a, the z-score was -0.421. Then CCCACUUCCGAUCCAAAGATT against Zfp593, with 0.936; and GGUUCCUCAUUUGUAGAUGTT against D830050J10Rik, with -1.19; and GGAAAUUCAAAAAGUGUGUTT against Aplf, with -2.25 (active). For the sequence GGGUUCAAAUAGUUUACCUTT against Tmem33, the z-score was 0.156. Then GGUAAACAUGAUGUCCCUCTT against A630038E17Rik, with 0.0317. Then GGAAGUUUAAAGUCUAGAATT against Adcy7, with 0.477. To GGUCUAGAGCAAUUCCAUATT against Olfr656 belongs 1.51; to GGUUGAAACGAGUUUUGAATT against Zbtb5, 0.00556; to GCUGUUACCCUUAUGCAGCTT against Supt7l, 0.486. Turning to CCGGGUAGUGAGUAAGCUUTT against Neu2, the z-score was -3.51 (active).

In the case of GCACCUAGCAUAGCAAUGGTT against Slc24a1, the z-score is 0.695. Then GGAAUAUGAGAAAAUGAGCTT against Ctsc, with 0.239; and GGAGCUCAUAGACCAGCUUTT against Necab3, with 0.371; and GGGCAAACCGGAAAAACAGTT against Ccdc71, with -2.06 (active). In the case of “CCAGCAAGUAAAACAAGCUTT against Olfr803”, the z-score was 0.998.

Take GGAAGGGACUGAUCGGUACTT against Igsf8: the z-score was 1.61.

On to GGAAAUGCGUCAAAAGACUTT against H2az1, for which the z-score was 0.04. Then GGACUUUGACCCGUACUAUTT against Scn8a, with 0.951; and CCCGUUCGUGCAUGAGUUATT against Lpcat4, with 0.532; and CGAAUGUGGCUAUGACCUGTT against Kif6, with 0.555. Turning to CCAAGCCUAAUAAAAUUCCTT against Lsr, the z-score was 0.867. Then “GGUUGAUGGGUAAUAAACUTT against Nfatc4”, with -2.16 (active); and GCUACUCCUUAGAACACGGTT against Spry1, with 0.839. In the case of GGAUUUCAAGGGAAUUUGATT against Wbp4, the z-score is -0.271. GGGUAGUUAUACAAACUAATT against Snapc5: the z-score was 1.53. For the sequence GGAGAACAUAAAAAUGGUGTT against Stk39, the z-score was -0.0786.

Turning to GCUAGAUUUCUACUGUGUCTT against Mindy1, the z-score is 0.527. With CCGUUCUGGCACAGAACAGTT against A830005F24Rik, the z-score was 1.41. Then GGAAAAGCCUACUUCAAAATT against Efcab7, with 0.9; and GGAGAGAGGAUAAGUCACATT against Jsrp1, with -1.44; and GGCAUUAGCUACCUGGACATT against 1700013G24Rik, with 3.44 (active). CGACUGUCGUUUGUUGAUGTT against Tktl2: the z-score is -0.766.

For GGGUUUUGGAUGGCGAAUATT against Lgals7, the z-score was -0.0835. For “GGAUGUCCUUGACUUUAAATT against Atp6v0a4”, the z-score was 0.704. To GGUAGGAAUUUGGAAAACUTT against H2-T24 belongs 1.5. Take GGAUUUCAUUCCAAACAUGTT against Hbs1l: the z-score was -0.161. Then CCGUCUUCUGCUGUGGAACTT against Ctrc, with 2.6 (active); and GGCAACUGAAUGUUUCCUATT against Nudt19, with -1.41. To GGCACUGUAGACAAACUCUTT against Stxbp1 belongs -0.468. Then GGUGAUACCAUCACUUUGATT against Mark2, with 0.173; and GGAAGUCCACAUUGCUGGUTT against Slc2a9, with 1.85.

Consider CCACUUCUCUAAGACAAUCTT against Acox3, for which the z-score was -0.107.

For the sequence GGGUCCAUGAACUCAAGAUTT against Rrnad1, the z-score was 0.473. Then GGGUAUAUAAGCAGCACCATT against Rdh9, with 0.736; and GCUUCCUACCAUGAUGGUCTT against Otol1, with 2.13 (active); and GGAAUAUUCAGAAUCCCUCTT against Tnfaip8l3, with -0.762. To GGGCCAUCUCUCAAUUAUGTT against Gga2 belongs 1.93; to GCUCACUUAUCUACGUUUUTT against Trim15, 0.639; to GCUCUCGUAGACUGCUAUATT against Ppp1r14c, 2.13 (active).

For the sequence CCAAAAUAAGUGUGGUCAATT against Vstm2l, the z-score was -0.623. To GCCUGGAUACAAUUACCCUTT against Tc2n belongs -0.893; to GGCUUUUAUAGCUAAGGUUTT against Spc25, -2.18 (active). For GGAGUAGCAGAGCUUCUGGTT against S100a8, the z-score is 0.642. Then GCUUCAGUGGCUACUCUUGTT against H2-M2, with 0.63. Take GGGUUUCUUGUUUCUUAGATT against Aldh6a1: the z-score was -0.00669. Regarding GGAAUCAUCUGAACACACATT against Ctcf, the z-score was -2.18 (active).

Take GGAAGACAAGGUUUUAGCUTT against Ulbp1: the z-score was 1.92. To CGCAAUGCUGGAUUAUUUATT against Ceacam2 belongs 0.628; to GGAGUCAACACACAUCAAGTT against Zfp13, 1. To GGAACAGACAGAGAACACATT against Tgm6 belongs 2.54 (active); to CCCGAUUAUCUAGUGAUACTT against Sbk1, 0.311; to CCUGACGAUUGAGUAUCAUTT against Tubgcp4, -0.267. To GGUUGAUGGGAAAACAAUATT against Rab11a belongs -0.6; to CGGAAUGAUCACGACCGAUTT against Nsrp1, 0.133; to GGCUCUGCUGGAUAUCAUGTT against Med24, -1.08.

Regarding “GGUGCACUUUGAAUCAGGGTT against Uchl4”, the z-score is 0.91.

Consider “UGGAUACUCUAUCUCAAGCTT against Serpinb9g”, for which the z-score is -0.479. In the case of GGAAUCGGUACUCUUCCACTT against Tcerg1l, the z-score is 0.26. To GGAUCAGUGCCUUUGGCUATT against Rhoc belongs -1.75.

As to GGACAAGCUCCAAAACAACTT against Srsf4, the z-score was -0.292. Then GGAAGCACAUAGAAGCCAATT against Defb11, with -0.504. On to GGUGCUGCUAGUGAACAAGTT against E2f4, for which the z-score was 5.64 (active). As to GGAGAAAAUACAACUGUGATT against Ctrc, the z-score was -1.05. In the case of CGAGUGUGAGCUACAGCGUTT against Agrn, the z-score was 2.74 (active). As to GGAGGAUGAGAAAGAAGAGTT against Gja8, the z-score was -0.176. To GGGAGAGCUGGCUAAAUGATT against Sptbn4 belongs -0.956; to GGAGGAUGGAGUCAUAUAUTT against Gm773, -0.41; to CCGAAAAGUGUGGCGAGAATT against Arid3c, -0.285. To GCUCAGAAGUCCAAGAUACTT against Casp12 belongs -1.86. To GUUCAAGAGGGAGCUGGAATT against Pomc belongs 0.842.
